The results in this text go back to PubChem BioAssay (NCATS).

Inconclusive results are not listed. Active and inactive are the calls of the source. Calls come from the whole dose curve; as a rule, active = well fitted curve in the direction sought with a large enough effect; inconclusive = small, poorly fitted or top-dose-only effect, or another doubt; inactive = no such curve, though single readings can be large; an effect the other way counts as inactive or inconclusive.

Assay [1] is described as follows: Quantitative High-Throughput drug screen in 47 multiple myeloma cell lines against the NCATS MIPE library collection: H1112_PLB cell viability assay (AID 1918967; note: nearly all actives have a fitted effect of over 30% in size). A digest of the protocol:
(§1)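 Steps: seed 500 cells per well; pin-transfer MIPE 4.0 library; incubate 48 h at 37C, 5% CO2, humidified; add CellTiter-Glo, 5 min room temperature; read luminescence.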

Assay [2] can be described thus: Quantitative High-Throughput drug screen in 47 multiple myeloma cell lines against the NCATS MIPE library collection: Karpas25_ECACC cell viability assay (AID 1918968; note: nearly all actives have a fitted effect of over 35% in size). An outline of the steps: as §1
The nature of assay [3]: Quantitative High-Throughput drug screen in 47 multiple myeloma cell lines against the NCATS MIPE library collection: KMS27_JCRB cell viability assay (AID 1918970). Note: nearly all actives have a fitted effect of over 30% in size. A digest of the protocol: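 Myeloma cells (500 per well) were exposed to MIPE 4.0 compounds for 48 h at 37 °C, 5% CO2; viability was read as ATP luminescence with CellTiter-Glo, normalized to DMSO-only (100%) and media-only (0%) wells.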

The nature of assay [4]: Quantitative High-Throughput drug screen in 47 multiple myeloma cell lines against the NCATS MIPE library collection: KMS20_JCRB cell viability assay (AID 1918973). Note: nearly all actives have a fitted effect of over 45% in size. An outline of the steps:
as §1

Assay [5] in a line: Quantitative High-Throughput drug screen in 47 multiple myeloma cell lines against the NCATS MIPE library collection: MMM1_PLB cell viability assay (AID 1918976). Note: nearly all actives have a fitted effect of over 35% in size. An outline of the steps:
(§2)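 Myeloma cells (500/well) treated with MIPE 4.0 compounds for 48 h at 37 °C, 5% CO2. Viability read as ATP via CellTiter-Glo luminescence after 5 min at RT; DMSO-only wells = 100%, media-only = 0% viability.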

Assay [6] is described as follows: Quantitative High-Throughput drug screen in 47 multiple myeloma cell lines against the NCATS MIPE library collection: NCIH929_DSMZ cell viability assay (AID 1918978). Note: nearly all actives have a fitted effect of over 35% in size. An outline of the steps:
as §2

Assay [7] in a line: Quantitative High-Throughput drug screen in 47 multiple myeloma cell lines against the NCATS MIPE library collection: OCIMY1_PLB cell viability assay (AID 1918979). Note: nearly all actives have a fitted effect of over 35% in size. An outline of the steps: as §2
The nature of assay [8]: Quantitative High-Throughput drug screen in 47 multiple myeloma cell lines against the NCATS MIPE library collection: KMS28PE_JCRB cell viability assay (AID 1918983). Note: nearly all actives have a fitted effect of over 35% in size. A digest of the protocol: as §2
Assay [9] is described as follows: Quantitative High-Throughput drug screen in 47 multiple myeloma cell lines against the NCATS MIPE library collection: OCIMY5_PLB cell viability assay (AID 1918988). Note: nearly all actives have a fitted effect of over 65% in size. A digest of the protocol:
as §2

Assay [10] can be described thus: Quantitative High-Throughput drug screen in 47 multiple myeloma cell lines against the NCATS MIPE library collection: KMS12PE_JCRB cell viability assay (AID 1918972). Note: nearly all actives have a fitted effect of over 30% in size. A digest of the protocol: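 Myeloma cells (500 per well) were exposed to MIPE 4.0 compounds by pin transfer and incubated 48 hours at 37C, 5% CO2. Viability was read as ATP by CellTiter-Glo luminescence, normalised to DMSO (100%) and media-only (0%) wells.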

Assay [11] in a line: Quantitative High-Throughput drug screen in 47 multiple myeloma cell lines against the NCATS MIPE library collection: KMS26_JCRB cell viability assay (AID 1918975). Note: nearly all actives have a fitted effect of over 45% in size. An outline of the steps: (§3)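 We plated 500 myeloma cells per well, pinned in MIPE 4.0 compounds, and incubated for 48 hours at 37C. ATP was then quantified with CellTiter-Glo, with DMSO and media-only wells defining 100% and 0%.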

Assay [12] can be described thus: Quantitative High-Throughput drug screen in 47 multiple myeloma cell lines against the NCATS MIPE library collection: MM1S_ATCC cell viability assay (AID 1918980). Note: nearly all actives have a fitted effect of over 45% in size. An outline of the steps:
as §2

Assay [13] in a line: Quantitative High-Throughput drug screen in 47 multiple myeloma cell lines against the NCATS MIPE library collection: MM1R_ATCC cell viability assay (AID 1918981). Note: nearly all actives have a fitted effect of over 35% in size. An outline of the steps:
as §2

Assay [14] is described as follows: Quantitative High-Throughput drug screen in 47 multiple myeloma cell lines against the NCATS MIPE library collection: LP1_DSMZ cell viability assay (AID 1918982). Note: nearly all actives have a fitted effect of over 35% in size. A digest of the protocol: as §2
Assay [15] is described as follows: Quantitative High-Throughput drug screen in 47 multiple myeloma cell lines against the NCATS MIPE library collection: KMS34_JCRB cell viability assay (AID 1918985). Note: nearly all actives have a fitted effect of over 40% in size. An outline of the steps:
as §2

A short description of assay [16]: Quantitative High-Throughput drug screen in 47 multiple myeloma cell lines against the NCATS MIPE library collection: KMS12BM_JCRB cell viability assay (AID 1918971). Note: nearly all actives have a fitted effect of over 35% in size. A digest of the protocol: as §3
Assay [17] is described as follows: Quantitative High-Throughput drug screen in 47 multiple myeloma cell lines against the NCATS MIPE library collection: MOLP8_DSMZ cell viability assay (AID 1918977). Note: nearly all actives have a fitted effect of over 45% in size. A digest of the protocol: as §2
Assay [18] can be described thus: Quantitative High-Throughput drug screen in 47 multiple myeloma cell lines against the NCATS MIPE library collection: OCIMY7_PLB cell viability assay (AID 1918987). Note: nearly all actives have a fitted effect of over 65% in size. An outline of the steps: as §2
A short description of assay [19]: Quantitative High-Throughput drug screen in 47 multiple myeloma cell lines against the NCATS MIPE library collection: L363_DSMZ cell viability assay (AID 1918984). Note: nearly all actives have a fitted effect of over 40% in size. An outline of the steps:
as §2

The nature of assay [20]: Quantitative High-Throughput drug screen in 47 multiple myeloma cell lines against the NCATS MIPE library collection: KMS21BM_JCRB cell viability assay (AID 1918974). Conditions: ATP luminescence, 48 h; viability: at 45.8 µM (top of the series). An outline of the steps:
as §1
Potency is the fitted concentration of half-maximal effect.

In the case of `CCn1cc(C(=O)O)c(=O)c2cc(F)c(N3CCNCC3)cc21`, the Potency entry in [1], in [2], in [3], in assay [4], in assay [5] and in assay [6] was “inactive” each time. In addition, the Potency result in assay [7] and in assay [9] was “inactive” throughout. The Potency in [8] was 2960 nM (active).
Regarding `CC(N)C12CC3CC(CC(C3)C1)C2` (stereo not drawn), the Potency entry in [1], in assay [2], in [3], in assay [10], in [4] and in [11] was “inactive” each time. Moreover, the Potency entry in assay [6], in [7], in [12], in assay [13], in assay [14] and in assay [15] was “inactive” each time.
With `Nc1nc(=S)c2[nH]cnc2[nH]1`, the Potency is 14800 nM (active) in assay [1]; 1480 nM (active) in [2]; 5900 nM (active) in assay [16]; 1320 nM (active) in assay [4]; 6620 nM (active) in assay [11]; 3320 nM (active) in assay [17]. For the same compound, the Potency in assay [6] is 1320 nM (active); in [7], 8330 nM (active); in assay [12], 3720 nM (active); in [14], 7430 nM (active); in assay [8], 8330 nM (active); in [15], 2960 nM (active). Besides, the Potency was 1320 nM (active) in [18] and 3720 nM (active) in assay [9]. In assay [3], the Potency result was “inactive”.
Regarding `C[C@@H](CN1CC(=O)NC(=O)C1)N1CC(=O)NC(=O)C1`, the Potency in assay [1] was 16600 nM (active); in assay [2], 9350 nM (active); in [3], 3720 nM (active); in assay [10], 1660 nM (active); in assay [6] it was 16600 nM (active); in assay [12] it was 3320 nM (active). Besides, the Potency in assay [19] is 2960 nM (active); in [18], 2350 nM (active). The Potency result in assay [11], in assay [14], in assay [15] and in assay [9] was “inactive” throughout.
Take `Cc1nnc(NS(=O)(=O)c2ccc(N)cc2)s1`: the Potency result in [1], in [5], in [6], in assay [7] and in [14] was “inactive” throughout. In addition, the Potency in assay [2] is 8330 nM (active); in [3] it was 1050 nM (active); in assay [10], 1320 nM (active); in assay [20] it was 418 nM (active); in assay [12] it was 2640 nM (active); in assay [13], 18700 nM (active). Further, the Potency in assay [8] was 23500 nM (active); in assay [19], 1180 nM (active); in [15], 18700 nM (active).
On to `Cn1nnc2c(C(N)=O)ncn2c1=O`, for which the Potency entry in assay [1], in assay [2], in assay [3], in assay [10], in assay [4] and in assay [11] was “inactive” each time. Moreover, the Potency result in assay [5], in assay [17], in assay [6], in assay [7], in [13] and in [14] was “inactive” each time.
For `Cc1ncc([N+](=O)[O-])n1CCO`, the Potency entry in assay [1], in assay [2], in assay [3], in assay [10], in assay [20] and in assay [17] was “inactive” in each case. Moreover, the Potency result in assay [6], in [7], in [13], in [14], in assay [8] and in assay [9] was “inactive” throughout.
Take `CC1CC2C3CCC4=CC(=O)C=C[C@]4(C)[C@@]3(F)[C@@H](O)C[C@]2(C)[C@@]1(O)C(=O)CO` (stereo partly drawn): the Potency entry in assay [1], in [3], in assay [10] and in assay [13] was “inactive” in each case. Besides, the Potency in assay [2] is 209 nM (active); in assay [5] it was 26.4 nM (active); in assay [17], 935 nM (active); in assay [6], 52.6 nM (active); in assay [12], 590 nM (active); in assay [8] it was 93.5 nM (active). The Potency in assay [9] is 2640 nM (active).
With `CCOCC(O)COc1ccc(NC(=O)CC[S+](C)C)cc1` (stereo not drawn), the Potency result in assay [1], in [2], in assay [3], in [16], in assay [4] and in assay [17] was “inactive” throughout. For the same compound, the Potency result in assay [6], in [13], in assay [14], in assay [8], in [19] and in assay [15] was “inactive” each time. Also, the Potency entry in assay [9] was “inactive”.
`NC(=O)c1cccnc1`: the Potency result in assay [1], in assay [2], in assay [10], in assay [4], in [6] and in assay [7] was “inactive” in each case. The Potency result in assay [12], in assay [13], in assay [14], in assay [8] and in assay [9] was “inactive” in each case. The Potency in [3] is 3 nM (active).
`CCn1cc(C(=O)O)c(=O)c2cc(F)c(N3CCNCC3)nc21`: the Potency result in [1], in assay [2], in [3], in assay [4], in [19] and in assay [9] was “inactive” throughout.
For `CC(C)(C#N)c1cc(Cn2cncn2)cc(C(C)(C)C#N)c1`, the Potency result in assay [1], in assay [2], in assay [3], in assay [10], in assay [4] and in assay [11] was “inactive” throughout. The Potency result in assay [6], in assay [7], in assay [12], in [13], in assay [14] and in [19] was “inactive” throughout. Also, the Potency result in assay [15] and in assay [9] was “inactive” in each case. The Potency in assay [5] is 1320 nM (active).
Take `NC(=O)N1c2ccccc2CC(=O)c2ccccc21`: the Potency entry in assay [1], in assay [2], in assay [3], in assay [10], in [4] and in assay [11] was “inactive” throughout. For the same compound, the Potency result in [6], in [13], in assay [14], in assay [19] and in assay [15] was “inactive” each time.
With `COc1nc(N)nc2c1ncn2[C@@H]1O[C@H](CO)[C@@H](O)[C@@H]1O`, the Potency result in assay [1], in [2], in [16], in [10], in assay [11] and in assay [17] was “inactive” each time. Further, the Potency entry in assay [6], in assay [7], in assay [13], in assay [14], in assay [8] and in assay [19] was “inactive” in each case. In [9], the Potency entry was “inactive”. In assay [4], the Potency was 23500 nM (active).
On to `CN1CCN(c2c(F)cc3c(=O)c(C(=O)O)cn(CCF)c3c2F)CC1`, for which the Potency result in assay [1], in [2], in [3], in assay [10], in [17] and in [6] was “inactive” in each case. Also, the Potency entry in [13], in assay [14], in [8] and in [19] was “inactive” each time.
